Here are results for ten compounds from PubChem BioAssay.

Structures are written as SMILES. Results filed as inconclusive are left out. Activity calls are given as the source filed them.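 How the source made its calls, unless noted: active means viability at or below 10% of carrier control in both of two separate runs; inconclusive means viability at or below 10% in only one of the two runs; inactive means the rest.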

A word on the viability: it is a read-out of living cells in per cent, often relative to untreated cells. Broadly, the inhibition is the change of the read-out against control, counted positive when it falls.

Assay [1] is described as follows: reducers of endogenous Her2 protein level, primary screen, SKBR3 breast tumor cells, AlphaScreen, ATP viability (AID 461;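 active means Her2 level under about 52% in both replicate screens, with viability over 70% of control, limit read from the data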;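 on Her2 level: lower value means less Her2 protein in the cells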;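 on viability: percent of carrier control wells set as 100% viability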). The note with it: 18-24 h, measured here: SKBR3 viability, ATP luminescence, at 10 µM. On the technique in general: In Alpha technology, singlet oxygen from a donor bead excites a nearby acceptor bead.
Assay [2] addresses Receptor tyrosine-protein kinase erbB-2 (Homo sapiens) (UniProt P04626). The assay is described as above. Particulars: 18-24 h, at 10 µM, stronger effect = lower value.
Assay [3] is described as follows: SK-BR-3 cell growth inhibitors, pilot screen, 24 h, human (AID 572).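 Further: compound exposure lasted between 18 and 24 h rather than exactly 24 h; 100% = carrier-treated control wells.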 The note with it: SK-BR-3 viability, CellTiter-Glo luminescence, at 10 µM, stronger effect = lower value. For orientation: In ATP-based viability assays light output follows the ATP content of the culture.
Assay [4] can be described thus: HUVEC growth inhibition – cell-based, human, primary screen (AID 575;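 active means viability at or below 30% in both replicate assays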;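 further: 100% = median of untreated cell wells with 0.1% DMSO on each plate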). Particulars: HUVEC proliferation, CellTiter-Glo luminescence, 72 h; at 10 µM; stronger effect = lower value.
Assay [5] is described as follows: growth inhibitors of H69AR lung tumor, primary screen, human, duplicate replicates (AID 580;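 active means viability at or under a set limit in both replicates, limit being median viability minus 3 SD, cut at about 48% in these data, passing the limit was not always enough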;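 further: 100% = mean luminescence of untreated wells and 0% = no signal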). The note with it: H69AR lung tumor cells viability, ATP luminescence, 72 h; at 10 µM; stronger effect = lower value.
A short description of assay [6]: reversal of MRP1-mediated doxorubicin resistance, pilot screen, H69AR cells, doxorubicin co-treatment (AID 601;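 active means viability loss from added drug above about 55%, and viability with drug at most 40%, in both replicates, limit read from the data, passing the limit was not always enough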). The note with it: CellTiter-Glo, 72 h, at 10 µM; for differential viability (reversal): stronger effect = higher value.
Assay [7] is described as follows: 384-well plate pilot, post-Golgi transport modulator project, inhibition of yeast transport mutant growth (AID 636; in the data active means inhibition above about 31%). The note with it: absorbance 615 nm, about 18 h, stronger effect = higher value.
The nature of assay [8]: growth suppression of yeast trafficking mutant, preliminary HTS, modulators of trafficking downstream of Golgi apparatus project, 1536-format plate, OD 615 nm (AID 637; in the data active means inhibition above about 30%). Particulars: yeast transport mutant growth, absorbance 615 nm, 18 h; stronger effect = higher value.
A short description of assay [9]: OD615 S. cerevisiae growth inhibition, permissive medium, pilot counter-assay, permissive growth control for S. cerevisiae lifespan shortening project (AID 705;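 active means growth inhibition above 25% in both replicates, a cutoff set 3 SD above the mean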). Particulars: OD615, 24 h, at 10 µM, stronger effect = higher value.
Assay [10] in a line: Restrictive medium S. cerevisiae growth inhibition, OD615, pilot screen of yeast lifespan reduction project, restrictive growth control (AID 706;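 active means growth inhibition above a set limit, 3 SD over mean compound inhibition, in both replicates, cut at about 43% in these data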;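 further: modified DeaD lifespan yeast strain shifted to restrictive glucose medium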). The note with it: OD615, 48 h, at 10 µM, stronger effect = higher value.
The nature of assay [11]: viability gain of MRP-1-high H69AR cells under doxorubicin, pilot screen, MRP-1 activator project, CellTiter-Glo, duplicate (AID 807;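 active means viability increase at or above a cutoff of the median across tested compounds plus 3 SD, cut at about 8.5% in these data, passing the limit was not always enough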;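 further: compound pretreatment 18-22 h then 72 h combined with doxorubicin; 0% = doxorubicin alone and 100% = vehicle without doxorubicin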). Particulars: H69AR viability with doxorubicin, CellTiter-Glo luminescence; at 10 µM; stronger effect = higher value.
Assay [12] in a line: growth suppression of beta-catenin knockout HCT116, pilot screen, human colon tumor cells (AID 823;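 active means cell viability at or below a set limit in both duplicate runs, the limit being the all-compound median minus 4 SD, cut at about 23% in these data, passing the limit was not always enough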;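 further: 0% = wells killed by 20 µM Hyamine and 100% = untreated DMSO cell wells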). Particulars: CellTiter-Glo, 60 h, at 10 µM, stronger effect = lower value.
Assay [13] can be described thus: inhibitors of the yeast RAM network, pilot screen, dse1pr::URA3 reporter, 5-FOA selection (AID 869;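 active means inhibition over a set limit, the all-compound mean plus 3 SD, in both replicate runs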;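 further: 0% = DMSO wells with no growth and 100% = 10 µM 1-NA-PP1 with full growth; RAM network block rescues cells from 5-FOA so hits raise OD615 growth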). Particulars: S. cerevisiae dse1pr::URA3 5-FOA growth, OD615, 2 d; at 10 µM; stronger effect = higher value; strain carries analog-sensitive mutant Cbk1 kinase.
Assay [14] is described as follows: RAM signaling pathway blockade in yeast – S. cerevisiae, Pdr1DBD-CYC8 efflux-inhibited sensitized strain, primary screen (AID 1298;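 active means RAM network inhibition above 8.4% in each of two replicates, 3 SD over the compound average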;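 further: 0% = DMSO untreated cells without growth and 100% = 10 µM 1-NA-PP1 full growth; higher means more yeast growth rescued from 5-FOA killing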). The note with it: S. cerevisiae cbk1-as DSE1-URA3 strain, 5-FOA growth OD615, 2 d; at 50 µM; stronger effect = higher value.
Assay [15] can be described thus: growth suppression of PTEN-deleted HCT116, pilot screen, cell-based, HCT116 clonal line, CellTiter-Glo (AID 824;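 active means viability at or below 27.92% in each of two runs, the all-compound median minus 4 SD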;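 further: 0% = 20 µM Hyamine control and 100% = vehicle cell control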). The note with it: 60 h, at 10 µM, stronger effect = lower value.
[16] abbreviates: H69AR cells + 2 uM doxorubicin, measured here: viability with 2 uM doxorubicin, stronger effect = lower value.
The mark [17] stands for this setting: H69AR cells, compound alone cytotoxicity.

Chain of Receptor tyrosine-protein kinase erbB-2 (Homo sapiens) (P04626 whole entry, looked up): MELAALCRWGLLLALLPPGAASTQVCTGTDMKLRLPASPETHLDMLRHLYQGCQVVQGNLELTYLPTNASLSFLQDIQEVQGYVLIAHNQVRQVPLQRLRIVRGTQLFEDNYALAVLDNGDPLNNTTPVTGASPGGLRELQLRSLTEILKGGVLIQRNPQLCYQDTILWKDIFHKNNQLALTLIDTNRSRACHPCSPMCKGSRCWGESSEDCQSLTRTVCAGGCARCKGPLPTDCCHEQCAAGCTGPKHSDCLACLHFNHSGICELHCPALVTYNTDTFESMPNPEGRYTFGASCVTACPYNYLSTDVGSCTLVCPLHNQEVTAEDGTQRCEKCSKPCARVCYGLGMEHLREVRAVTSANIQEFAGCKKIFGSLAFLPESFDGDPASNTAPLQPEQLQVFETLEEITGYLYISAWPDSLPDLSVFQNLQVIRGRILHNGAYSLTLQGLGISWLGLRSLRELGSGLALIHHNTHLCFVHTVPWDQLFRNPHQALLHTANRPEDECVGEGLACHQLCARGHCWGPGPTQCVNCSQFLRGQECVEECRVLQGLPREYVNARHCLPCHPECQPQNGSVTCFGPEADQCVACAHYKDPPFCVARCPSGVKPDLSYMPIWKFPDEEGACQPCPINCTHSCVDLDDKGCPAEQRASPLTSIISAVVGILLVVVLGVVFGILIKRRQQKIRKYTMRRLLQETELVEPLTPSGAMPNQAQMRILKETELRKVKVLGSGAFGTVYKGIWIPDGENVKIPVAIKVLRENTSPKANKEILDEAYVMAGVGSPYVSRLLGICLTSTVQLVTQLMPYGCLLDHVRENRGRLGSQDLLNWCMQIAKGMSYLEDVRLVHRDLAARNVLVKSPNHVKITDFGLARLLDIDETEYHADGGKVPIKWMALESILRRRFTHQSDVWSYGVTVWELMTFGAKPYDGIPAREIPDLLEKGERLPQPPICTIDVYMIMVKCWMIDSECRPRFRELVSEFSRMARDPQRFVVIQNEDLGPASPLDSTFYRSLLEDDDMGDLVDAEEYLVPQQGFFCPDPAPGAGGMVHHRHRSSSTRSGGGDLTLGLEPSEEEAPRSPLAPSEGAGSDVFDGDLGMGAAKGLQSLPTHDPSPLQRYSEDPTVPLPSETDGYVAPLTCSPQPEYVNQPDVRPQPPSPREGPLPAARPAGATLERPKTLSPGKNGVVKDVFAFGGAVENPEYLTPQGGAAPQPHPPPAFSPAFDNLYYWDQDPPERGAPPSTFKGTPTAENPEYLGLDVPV

On to `Cc1ccc(S(=O)(=O)N2CCOCC2)cc1C(=O)Nc1nc(-c2cccnc2)cs1`, for which the viability is 106% in assay [1]; 106% (inactive) in assay [3]; 88.8% (inactive) in assay [4]; 103% (inactive) in [5]; 94.3% in [6] (setting [16]); 103% in assay [6] (setting [17]). For the same compound, the viability in assay [12] was 96.8% (inactive). Moreover, the Her2 level in assay [2] was 91% (inactive). For the same compound, the differential viability (reversal) in assay [6] (H69AR cells + 2 uM doxorubicin) was 9% (inactive). In addition, the inhibition in assay [7] is 0% (inactive); in assay [8] it was -3.33% (inactive); in assay [13], 1.93% (inactive). In addition, the growth inhibition in [9] was -14.2% (inactive); in assay [10], -6.87% (inactive). Besides, the viability increase in [11] was -1.69% (inactive). Further, the RAM network inhibition in [14] was 3.11% (inactive).
For `CCOCCCNC(=O)C(c1ccc(C)cc1)N(Cc1ccc2c(c1)OCO2)C(=O)c1cnccn1` (centres undefined), the viability in assay [1] is 98%; in assay [3], 98% (inactive); in [4] it was 103% (inactive); in [5] it was 98.7% (inactive); in assay [6] (setting [16]), 98.9%; in assay [6] (setting [17]) it was 98.7%. Moreover, the viability in assay [12] was 93.8% (inactive). Further, the Her2 level in assay [2] was 102% (inactive). Further, the differential viability (reversal) in assay [6] (H69AR cells + 2 uM doxorubicin) is -0.27% (inactive). The results for the inhibition in assay [7], in assay [8] and in [13] were -5.34% (inactive), 2.38% (inactive) and 1.83% (inactive), respectively. The growth inhibition in [9] was -5.46% (inactive); in [10], 3.09% (inactive). For the same compound, in assay [11], the viability increase was -2.67% (inactive). In [14], the RAM network inhibition is 5.34% (inactive).
`CCCCN=CC1=C(O)C(C(=O)OC)C(C)(C)CC1=O` (centres undefined): the viability in [1] was 79%; in [3], 79% (inactive); in assay [4], 104% (inactive); in [5], 91.4% (inactive); in assay [6] (setting [16]), 86.9%; in assay [6] (setting [17]), 91.4%. Besides, the viability in [12] was 93.8% (inactive); in assay [15], 93.9% (inactive). Besides, the Her2 level in assay [2] is 93.5% (inactive). Besides, in assay [6] (H69AR cells + 2 uM doxorubicin), the differential viability (reversal) was 4.54% (inactive). Further, the inhibition is 1.03% (inactive) in [7], 25.8% (inactive) in assay [8] and 0.72% (inactive) in assay [13]. Moreover, the growth inhibition in assay [9] was -1.01% (inactive); in [10] it was -5.23% (inactive). For the same compound, the viability increase in [11] was -0.63% (inactive). Besides, in assay [14], the RAM network inhibition was 1.5% (inactive).
Regarding `CCc1ccc(N2CC(C(=O)OCC(=O)NC3CCS(=O)(=O)C3)CC2=O)cc1` (centres undefined), the viability in assay [1] is 100%; in [3], 100% (inactive); in [4], 98.6% (inactive); in assay [5], 103% (inactive); in assay [6] (setting [16]), 99.5%; in assay [6] (setting [17]) it was 103%. Also, the viability in [12] is 96.5% (inactive). For the same compound, the Her2 level in assay [2] was 112% (inactive). Moreover, the differential viability (reversal) in [6] (H69AR cells + 2 uM doxorubicin) is 3.14% (inactive). The inhibition in [7] was 3.12% (inactive); in [8], 7.54% (inactive); in assay [13], 0.795% (inactive). In addition, the growth inhibition is -17% (inactive) in [9] and 1.96% (inactive) in assay [10]. For the same compound, the viability increase in assay [11] is 1.23% (inactive). The RAM network inhibition in assay [14] is 3.33% (inactive).
As to `COCc1nnc(NC(=O)c2ccc(S(=O)(=O)N(C)c3ccccc3)cc2)o1`, the viability is 85% in assay [1]; 85% (inactive) in assay [3]; 66.6% (inactive) in assay [4]; 43.7% (active) in assay [5]; 62.2% in [6] (setting [16]); 43.7% in assay [6] (setting [17]). Besides, the viability in assay [12] was 29.7% (inactive). In addition, the Her2 level in assay [2] is 107% (inactive). In addition, the differential viability (reversal) in [6] (H69AR cells + 2 uM doxorubicin) was -18.5% (inactive). Further, the inhibition in assay [7] is -3.87% (inactive); in assay [8] it was -2.17% (inactive); in [13] it was 0.19% (inactive). For the same compound, the results for the growth inhibition in assay [9] and in [10] were 3.04% (inactive) and 9.5% (inactive), respectively. In addition, the viability increase in assay [11] was -5.06% (inactive). Besides, the RAM network inhibition in assay [14] was 4.65% (inactive).
Turning to `CN1CCN(c2nc3c(c(=O)[nH]c(=O)n3C)n2CCSc2nc3ccccc3s2)CC1`, the viability in assay [1] is 87%; in assay [3], 87% (inactive); in assay [4], 98% (inactive); in [5], 75.2% (inactive); in assay [6] (setting [16]) it was 85.8%; in assay [6] (setting [17]), 75.2%. Further, the results for the viability in assay [12] and in assay [15] were 98.3% (inactive) and 91.9% (inactive), respectively. Also, the Her2 level in assay [2] is 90.5% (inactive). The differential viability (reversal) in assay [6] (H69AR cells + 2 uM doxorubicin) was -10.6% (inactive). Moreover, the inhibition is -0.51% (inactive) in [7], 1% (inactive) in assay [8] and 2.66% (inactive) in assay [13]. Besides, the growth inhibition in assay [9] is -6.02% (inactive); in [10], -0.85% (inactive). In assay [11], the viability increase was -2.32% (inactive). Moreover, the RAM network inhibition in assay [14] is -1.87% (inactive).
`O=S(=O)(c1ccc(F)cc1)N1CCC(N2CCCC2)CC1`: the viability in assay [1] is 104%; in assay [3], 104% (inactive); in assay [4], 89% (inactive); in assay [5], 91.2% (inactive); in assay [6] (setting [16]), 80.9%; in assay [6] (setting [17]) it was 91.2%. Moreover, the viability in [12] was 96.2% (inactive); in assay [15], 95.9% (inactive). Moreover, in [2], the Her2 level is 96% (inactive). For the same compound, the differential viability (reversal) in assay [6] (H69AR cells + 2 uM doxorubicin) was 10.3% (inactive). The values for the inhibition in assay [7], in assay [8] and in assay [13] were -4.4% (inactive), 3.67% (inactive) and 1.23% (inactive), respectively. In addition, the growth inhibition in assay [9] was -0.015% (inactive); in [10], -5.88% (inactive). For the same compound, the viability increase in [11] was -2.89% (inactive). Besides, in [14], the RAM network inhibition is 0.93% (inactive).
`Cc1ccc(Cn2c(CN3CCOCC3)nc3c2c(=O)n(C)c(=O)n3C)cc1`: the viability in assay [1] was 80.5%; in [3], 80.5% (inactive); in assay [4], 90.5% (inactive); in [5], 102% (inactive); in assay [6] (setting [16]), 99.6%; in assay [6] (setting [17]), 102%. In addition, the viability in [12] was 92.4% (inactive). Moreover, in assay [2], the Her2 level is 89.5% (inactive). For the same compound, the differential viability (reversal) in assay [6] (H69AR cells + 2 uM doxorubicin) was 2.54% (inactive). Moreover, the inhibition in assay [7] is -5.14% (inactive); in [8], 0% (inactive); in assay [13], 2.71% (inactive). Moreover, the results for the growth inhibition in assay [9] and in [10] were -18% (inactive) and -8.04% (inactive), respectively. In addition, in [11], the viability increase is -4.67% (inactive). Further, in assay [14], the RAM network inhibition was 2.86% (inactive).
Regarding `Cc1c(C#N)c2ccccc2n1CC(=O)N1CCc2ccccc2C1`, the viability in assay [1] was 102%; in [3] it was 102% (inactive); in assay [4] it was 93.5% (inactive); in assay [5] it was 94.9% (inactive); in assay [6] (setting [16]) it was 92.2%; in assay [6] (setting [17]), 94.9%. The viability was 92.9% (inactive) in assay [12] and 92.7% (inactive) in assay [15]. Also, in assay [2], the Her2 level was 120% (inactive). Also, the differential viability (reversal) in assay [6] (H69AR cells + 2 uM doxorubicin) is 2.7% (inactive). The inhibition in assay [7] was 6.67% (inactive); in assay [8], -3.17% (inactive); in assay [13], 2.05% (inactive). Besides, the growth inhibition is -1.57% (inactive) in assay [9] and -2.33% (inactive) in assay [10]. The viability increase in assay [11] is -3.16% (inactive). In addition, the RAM network inhibition in assay [14] was 4.34% (inactive).
Consider `Nn1c(Cc2ccccc2F)nnc1SCC(=O)N1CC(=O)Nc2ccccc21`, for which the viability is 112% in [1]; 112% (inactive) in assay [3]; 109% (inactive) in assay [4]; 84.1% (inactive) in assay [5]; 86.1% in assay [6] (setting [16]); 84.1% in assay [6] (setting [17]). For the same compound, the viability in [12] is 114% (inactive). The Her2 level in assay [2] was 94.5% (inactive). For the same compound, the differential viability (reversal) in assay [6] (H69AR cells + 2 uM doxorubicin) is -1.98% (inactive). Moreover, the inhibition in assay [7] was -2.86% (inactive); in assay [8] it was -10.7% (inactive); in assay [13], 2.1% (inactive). In addition, the results for the growth inhibition in [9] and in assay [10] were -11.9% (inactive) and -7.2% (inactive), respectively. The viability increase in [11] was -2.14% (inactive). Also, the RAM network inhibition in [14] was 3.29% (inactive).
